GLP1R inv ag – inverse agonists of human GLP-1 receptor; HEK293 GLP-1R CRE-luciferase, luminescence, 24 h; GLP-1R form is constitutively active; Potency, µM (top dose mostly 38.3 µM), for the others: top-dose activity change, negative = inhibition, usual class: inhibitors; actives 1.6% (n = 410,000); note: potency is the fitted concentration of half-maximal effect; % is set by controls: 0 for no effect and ±100 for the full control effect; nearly all actives have a fitted effect of over 55% in size
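Inverse agonism was detected as reduced cAMP-driven luciferase luminescence after 24 h compound treatment. The cells were HEK293 clones expressing constitutively active human GLP-1R with the reporter. Reporter-only and GPR119 cell lines served as counterscreen controls.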
ClpP mod – qHTS Assay for Activators of ClpP. ATP-dependent Clp protease proteolytic subunit (Bacillus subtilis (strain 168)), P80244. purified B. subtilis ClpP, FRET peptide cleavage, 20 min. Potency, µM (doses to about 57.5 µM), inactives show top-dose activity change, negative = active. actives 1.9% (n = 340,000); active = well fitted falling curve with a large enough effect; inconclusive = small, poorly fitted or top-dose-only effect; inactive = no such curve, though single readings can be large or run the other way; note: potency is the fitted concentration of half-maximal effect; the source files actives as falling curves though it sought activators and does not explain the sign; nearly all actives have a fitted effect of over 65% in size
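ClpP 10 microg/mL final, pH 8 Tris/KCl buffer with BSA, glycerol, Tween-20; compound pinned in; FRET-FV substrate; RT 20 min; Ex320/Em430; ΔFRET vs ADEP 5.8 microM, DMSO, no enzyme.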
D3 ag – agonists of human D3 dopamine receptor. D3R DiscoveRx beta-arrestin cells, luminescence, 90 min. max activation, %. P35462. AID 652048. actives 0.58% (n = 410,000); in the data active = max activation above about 30%; note: 0% is about no effect
Target sequence (P35462 whole entry, looked up): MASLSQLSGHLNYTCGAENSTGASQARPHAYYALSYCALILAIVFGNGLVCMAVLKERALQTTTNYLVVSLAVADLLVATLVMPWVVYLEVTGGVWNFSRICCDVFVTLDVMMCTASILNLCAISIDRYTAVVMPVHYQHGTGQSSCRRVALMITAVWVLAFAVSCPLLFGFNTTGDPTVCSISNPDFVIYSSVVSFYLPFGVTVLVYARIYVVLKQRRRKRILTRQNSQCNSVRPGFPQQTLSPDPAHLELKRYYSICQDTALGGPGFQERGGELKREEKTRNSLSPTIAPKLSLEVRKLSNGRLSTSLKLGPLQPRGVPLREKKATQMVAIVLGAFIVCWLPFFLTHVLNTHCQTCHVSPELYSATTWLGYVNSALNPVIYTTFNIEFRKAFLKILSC
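Agonist-mode cell screen: cells plated at 1500/well and incubated overnight at 37 °C, then exposed to library compounds for 90 min at 37 °C. Detection reagent was added for 30–60 min at room temperature, and luminescence was read.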
DRD3 antagonist – antagonists of human D3 dopamine receptor; D3R cells, DiscoveRx beta-arrestin luminescence, antagonist mode; hits give low values; max response, negative = inhibition, %; actives 2.5% (n = 360,000); P35462; in the data active = max response below about -50%; inconclusive = no clear call, values can overlap the other calls; note: % is set by controls: 0 for no effect and ±100 for the full control effect
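Cells expressing the human receptor were seeded at 1500 cells/well, incubated overnight at 37 degrees C in 5% CO2, then exposed to library compounds with dopamine controls for 90 minutes at 37 degrees C before luminescent detection.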
HEK293 tox – cytotoxicity counter-screen for GLP-1 receptor inverse agonists; HEK293 cAMP-luciferase reporter cells, luminescence, 24 h; Potency, µM (top dose mostly 38.3 µM), inactives show at the highest dose activity change, negative = inhibition, most hits filed as inhibitors; actives 0.13% (n = 410,000); AID 624418;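 note: loss of luciferase light is scored as toxicity; potency is the fitted concentration of half-maximal effect; % is set by controls: 0 for no effect and ±100 for the full control effect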
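A 23 nL compound transfer followed 12 hours of cell culture at 37 deg C; exposure then lasted 24 hr. Luciferase assay detection reagent was dispensed and plates read for luminescence after a 12 min room-temperature wait.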
GLP1R ag – activates the human GLP-1 receptor. P43220. HEK293 GLP-1R CRE-luciferase, luminescence, 4-6 h; cells express a hypersensitive GLP-1R form. Potency, µM (doses to about 45.6 µM), inactives show at the highest dose activation, most hits filed as activators. actives 0.007% (n = 380,000). AID 624172; note: potency is the fitted concentration of half-maximal effect; % of control where 0% means no effect
* = called active by the depositor; ? = inconclusive; · = not tested or not shown; [ ] = dose if it differs, or a comment. This is a sample that favours compounds with a hit; in the whole collection about 5.7% have one here. Unless noted, calls come from the whole dose curve; as a rule, active = well fitted curve in the direction sought with a large enough effect; inconclusive = small, poorly fitted or top-dose-only effect, or another doubt; inactive = no such curve, though single readings can be large; an effect the other way counts as inactive or inconclusive.

SMILES | GLP1R inv ag | ClpP mod | D3 ag | DRD3 antagonist | HEK293 tox | GLP1R ag
O=C(NNC(=O)c1cc(-c2ccc(Cl)cc2Cl)nc2ccccc12)Nc1ccccc1 | 2.82µM* | -1.5% | -10.2 | -27.9 | 8.9% | -20.4%
Cc1ccc(S(=O)(=O)NC(=O)N[C@@H](C)Cc2ccccc2)cc1 | · | · | 5.7 | · | · | ·
Cc1cc(C)c(NC(=O)OCCN2CCOCC2)c(C)c1 | 0.1% | 0.0% | -6.8 | -59.9* | 5.7% | -1.9%
Cc1ccc(C(=O)C2CCN(CC(=O)Nc3ccc4c(c3)OCCO4)CC2)cc1 | 0.0% | 0.8% | 0.0 | -69.6* | -14.3% | -7.9%
O=C(Cc1cccs1)Nc1nc2c(s1)CCCC2 | 0.0% | -2.0% | -15.7 | -11.2 | 13.2% | 13.1%
Cc1ccc(NC(=O)CN2CCN(C3CCCCC3)C(=O)C2=O)cc1C | -0.9% | 0.6% | -7.0 | · | 5.7% | ·
O=[N+]([O-])c1ccc(/C=C2\C=C(C(O)c3ccc([N+](=O)[O-])cc3)c3ccccc32)cc1 (stereo unspecified) | · | -2.6% | · | · | · | ·
CCc1ccc(C2Sc3ccccc3NC3=C2C(=O)c2ccccc23)cc1 (stereo unspecified) | ? | -0.6% | -6.1 | · | ? | ·
CC(=O)c1ccc(OCC(O)CN2CCN(c3ccccn3)CC2)cc1 (stereo unspecified) | -4.4% | -1.4% | 55.9* | -55.0* | -4.8% | 13.7%
COC(=O)C1C(=O)C2=C(CC1C)NC(C)=C(C(=O)OC1CCCCC1)C2c1ccc(N(C)C)cc1 (stereo unspecified) | 10µM* | 3.3% | 2.9 | -6.2 | -16.0% | 0.3%
COC(=O)Cc1cc(=O)n2[nH]c(C)cc2n1 | 0.6% | -7.2% | 0.9 | -51.9* | -8.5% | -2.2%
CC(=O)N1CCCc2cc(S(=O)(=O)N3CCCC(C(=O)Nc4ccc(F)cc4F)C3)ccc21 (stereo unspecified) | 0.5% | -1.0% | -11.1 | · | 6.8% | ·
CC1CCN(C(=O)Cn2ncc3c4ccccc4n(Cc4ccc(Cl)cc4)c3c2=O)CC1 | -15.6% | -25.5% | 4.3 | · | -6.0% | ·
CCOc1ccc(NC(=O)c2cnn(-c3ccc(C)c(Cl)c3)c2C2CCNCC2)cc1 | 8.91µM* | -1.6% | -1.4 | · | ? | -2.4%
Cc1oc(C(C)(C)C)cc1C(=O)NC1CCN(Cc2ccccc2)CC1 | 12.6µM* | 1.4% | -41.0 | -79.7* | -29.2% | -1.3%
Cc1cccc(C(=O)N2CCC(=O)N(C(COCc3cccc(C(F)(F)F)c3)Cc3ccccc3)CC2)c1 (stereo unspecified) | ? | -0.5% | 6.4 | 1.6 | -25.1% | -2.8%
CSc1ccc(CN2CCC(Cc3ccccc3)CC2)cc1 | ? | 1.2% | -21.1 | -55.9* | -3.2% | 1.3%
COc1cccc(C(C(=O)NCc2ccco2)N(C(=O)Cn2nnc3ccccc32)C2CC2)c1OC (stereo unspecified) | 1.7% | -1.6% | 1.0 | -53.3* | -3.1% | -1.7%
O=C(Cc1c(O)c2ccccc2[nH]c1=O)NCc1cccc(F)c1 | 0.0% | 28.2µM* | 8.0 | 14.8 | -6.9% | 7.8%
O=C1Nc2ccccc2/C1=N/N=C/c1cccc(O)c1 | 4.9% | · | 5.5 | -8.7 | 3.6% | 13.3%
COc1ccc(S(=O)(=O)N2CCN(c3ccccc3)CC2)cc1OC | -2.5% | · | -3.4 | -1.3 | 38.3% | 2.9%
C#CC(=O)N(c1cccc(OC)c1)C(C(=O)NC1CCCC1)c1cccs1 (stereo unspecified) | 3.16µM* | -1.3% | -31.0 | -63.5* | ? | -4.1%
CCOc1ccccc1CNC(=O)c1nc(-c2ccc(Cl)cc2)n2c1CCCCC2 | -16.0% | ? | -25.2 | · | 4.8% | ·
CCOC(=O)c1ccccc1NC(=O)c1cc2sccc2n1C | 0.0% | 28.2µM* | 23.9 | 15.0 | 3.7% | -6.2%
O=C1CCCc2c1cc(C(=O)NC1CCSC1=O)c(=O)n2-c1ccccc1 (stereo unspecified) | 1.1% | 25.1µM* | -3.0 | -3.6 | -6.1% | -9.2%
O=C(C1=C[C@@H](c2csc3ccccc23)C[C@@H](OCc2ccc(CO)cc2)O1)N1CCN(Cc2ccccc2)CC1 | ? | -2.6% | -7.3 | -52.6* | -0.1% | 7.5%
COC(=O)c1c(C)oc(C)c1S(=O)(=O)N1CCCC1 | 8.9% | 2.5% | -2.0 | -13.8 | 2.1% | -1.9%

Screens from PubChem.
